USP2a block – USP2a (human) protease inhibition. O75604. USP2 core, Ub-CHOP2 coupled fluorogenic reporter, 485/531. Potency, µM (series often up to 38.3 µM), most hits filed as inhibitors. 330,000 compounds, 0.01% hits. AID 463254
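USP2 core (10nM final) preincubated 30min RT with compound in 20mM Tris-HCl pH 8.0, 2mM CaCl2, 2mM beta-mercaptoethanol, 0.05% CHAPS; 25nM Ub-CHOP2 plus 25nM reporter substrate added, fluorescence (Ex485/Em531) read after 60min.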
GALK inh – inhibitors of human galactokinase | Purified GALK, Kinase-Glo residual ATP luminescence | Potency, µM (highest dose often 57.5 µM), actives largely listed as inhibitors | 270,000 compounds, 0.007% hits
Target sequence (P51570 whole entry, looked up): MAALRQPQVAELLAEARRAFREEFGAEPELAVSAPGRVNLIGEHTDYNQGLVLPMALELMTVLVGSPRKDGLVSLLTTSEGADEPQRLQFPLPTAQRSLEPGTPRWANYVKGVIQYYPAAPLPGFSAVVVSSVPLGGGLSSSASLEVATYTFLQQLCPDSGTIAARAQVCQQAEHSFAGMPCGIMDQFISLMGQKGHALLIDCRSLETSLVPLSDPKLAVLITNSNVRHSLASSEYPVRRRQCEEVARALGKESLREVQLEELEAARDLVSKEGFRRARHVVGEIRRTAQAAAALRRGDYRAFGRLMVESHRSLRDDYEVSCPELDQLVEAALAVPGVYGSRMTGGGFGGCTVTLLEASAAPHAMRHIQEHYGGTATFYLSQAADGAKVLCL
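5 nM enzyme, 35 uM ATP, 100 uM galactose, 20 mM HEPES pH8.0, 5 mM MgCl2; 1 h RT; residual ATP by Kinase-Glo Plus luminescence, qHTS format.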
PLK1 PBD block – PLK1 (human) polo-box domain binding inhibition | P53350 | Plk1 PBD binding of FITC phosphopeptide, fluorescence polarization | Potency, µM, most hits filed as inhibitors | 360,000 compounds, 2.8% hits; note: series mostly up to about 57 µM; nearly all actives have a fitted effect of over 65% in size
FBPA coupling cs – inhibits coupling enzyme system, counter-screen for aldolase hits; coupling enzyme system counterscreen, AmpLite Red fluorescence; activity change, negative = inhibition, % at 58.2 µM, hits read low; 290,000 compounds, 0.67% hits; AID 2472; in the data active = activity change below about -30%
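First, compound is pin-transferred into glyceraldehyde-3-phosphate coupling-enzyme reagent at 57.5 uM final and held 10 min at RT. Next, substrate, coupling system and AmpLite Red are added. After 20 min RT, fluorescence (525/598 nm) is read.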
VDR inhibitor – blocks the human vitamin D receptor. P11473. VDR-SRC2-3 peptide fluorescence polarization, 2 h. Potency, µM, hits mostly inhibitors. 400,000 compounds, 0.93% hits
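Compounds are added to VDR with labelled SRC2-3 coactivator peptide and held 2 h at room temperature. Inhibition of the VDR–peptide interaction is then read as a change in fluorescence polarization.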
USP1-UAF1 inh – blocks the human USP1/UAF1 deubiquitinase complex; O94782; recombinant USP1/UAF1, Ub-Rhodamine cleavage fluorescence; Potency, µM (doses to about 57.1 µM), usual class: inhibitors; 390,000 compounds, 0.23% hits; AID 743255; note: nearly all actives have a fitted effect of over 60% in size
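High-throughput fluorogenic screen: 1nM USP1/UAF1 complex, Ub-Rho substrate 150nM final, 50mM HEPES pH 7.8 with 0.5mM EDTA, 0.1 mg/ml BSA, 1mM TCEP and 0.01% Tween-20.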
Of the large screens only hits and unclear results are named; the others gave an inactive call; ! = not active in a repeat. Shown are actives, neighbours in structure and some others; about 3.2% of the full set was active somewhere. Unless noted, calls come from the whole dose curve; as a rule, active = well fitted curve in the direction sought with a large enough effect; inconclusive = small, poorly fitted or top-dose-only effect, or another doubt; inactive = no such curve, though single readings can be large; an effect the other way counts as inactive or inconclusive.

COc1ccc(C2=NCC(=O)N(CC(=O)NCc3ccco3)c3sc4c(c32)CCCC4)cc1	none
Nc1ccc2ccc3cccc[n+]3c2c1	USP2a block inconclusive, PLK1 PBD block 0.67µM, USP1-UAF1 inh 28.2µM
Cc1c(C)n(O)c2ccc3nonc3c12	PLK1 PBD block 18.9µM
CCC(C)NC(=O)c1c(N)n(CC2CCCO2)c2nc3ccccc3nc12 (centres undefined)	FBPA coupling cs -39.6, USP1-UAF1 inh inconclusive
O=c1[nH]c(=O)n(CCC2=CCCCC2)c(O)c1/C=N/Nc1cccc2ccccc12	PLK1 PBD block 33.6µM, VDR inhibitor inconclusive
O=C1C(Cl)=C(N2CCOCC2)C(=O)N1c1ccccc1F	VDR inhibitor 14.1µM
CCOC(=O)C1(c2ccccc2)CCN(Cc2cccc(C(=O)O)c2)CC1	none
CC(=O)OC1CC(OC(C)=O)[C@]2(C)C(CC(OC(C)=O)[C@]3(C)C2CC[C@@]2(C)C(c4ccoc4)C[C@H]4O[C@]432)C1(C)C (some centres undefined)	none (no result: USP2a block, GALK inh, PLK1 PBD block, USP1-UAF1 inh)
CN1CCC(=O)N(CCN=[N+]=[N-])CC1	none (no result: GALK inh)
CCc1ccc(-n2c(O)c(/C=N/NC(=O)c3ccncc3)c(=O)[nH]c2=O)cc1	none
O=C1C(Cl)=C(Cl)C(=O)C(Cl)=C1Cl	FBPA coupling cs -65.1, VDR inhibitor 0.708µM (no result: USP2a block, GALK inh, PLK1 PBD block, USP1-UAF1 inh)
COc1cc(OC)c(/C=C2\C(=O)Nc3ccccc32)c(OC)c1	none (no result: GALK inh, FBPA coupling cs)
CCOP(=O)(OCC)c1cccc(O)c1	none
CC(=O)O[C@@H]1C[C@@]2(C)C(c3ccoc3)C[C@H]3O[C@]32[C@]2(C)C(=O)C(O)=C3C(C)(C)C(=O)C=C[C@]3(C)C12 (some centres undefined)	VDR inhibitor 14.1µM (no result: USP2a block, GALK inh, PLK1 PBD block, USP1-UAF1 inh)
O=C(COc1ccc(S(=O)(=O)N2CCOCC2)cc1)N1CCN(Cc2ccc3c(c2)OCO3)CC1	USP2a block inconclusive
COC(=O)C1=C(N)Oc2cc(C)oc(=O)c2C12C(=O)Nc1ccccc12 (centres undefined)	PLK1 PBD block 23.8µM, VDR inhibitor inconclusive
S=C(Nc1ccccc1)Nc1cccc(Br)c1	PLK1 PBD block 26.7µM
O=[N+]([O-])c1ccc(N2CCCCCC2)c2nonc12	USP2a block inconclusive, USP1-UAF1 inh 28.2µM
O=C1C=CC(=O)c2c1ccc1c2ccc2ccccc21	VDR inhibitor 3.16µM (no result: USP2a block, GALK inh, PLK1 PBD block, USP1-UAF1 inh)
COc1cc(/C=C2\C(=O)NC(=O)N(CCc3ccc(F)cc3)C2=O)ccc1O	PLK1 PBD block 0.752µM, VDR inhibitor inconclusive
CC1(C(=O)O)CCCC2(C)c3cc(O)ccc3CCC12 (centres undefined)	none (no result: USP2a block, GALK inh, FBPA coupling cs)
COc1ccc(CN2Cc3cnnn3-c3ccccc3C2C#N)cc1 (centres undefined)	VDR inhibitor 20µM (no result: USP2a block, GALK inh, FBPA coupling cs)
COC(=O)C1=C(c2ccc(S(C)(=O)=O)cc2)C[C@@H]2CC[C@H]1N2C(=O)NC1CC1	none (no result: USP2a block, GALK inh, FBPA coupling cs)
COc1ccc(-n2c(O)c(/C=C3\C=Nc4ccc(Br)cc43)c(=O)[nH]c2=O)cc1	PLK1 PBD block 1.06µM, VDR inhibitor inconclusive
COC(=O)C1=C(c2ccc(F)cc2OCc2ccccc2)C[C@@H]2CC[C@H]1N2C(=O)NCc1ccc(C(F)(F)F)cc1	VDR inhibitor inconclusive (no result: GALK inh, FBPA coupling cs)
N#Cc1ccc(N2CCNCC2)c(F)c1	none
CCOC(=O)c1sc(=NC(=O)c2ccc(C)c(C)c2)n(C)c1C	PLK1 PBD block 26.7µM, USP1-UAF1 inh inconclusive
NCC(O)c1cc(O)c(O)cc1F (centres undefined)	VDR inhibitor 28.2µM! (no result: GALK inh, FBPA coupling cs)
O=c1[nH]c(=O)n(-c2ccc(F)cc2)c(O)c1/C=C1\C=Nc2ccccc21	none
Cc1ccc(-c2nn(Cc3ccccc3)cc2C=O)cc1C	none
O=c1cc(C(F)(F)F)c2cc3c4c(c2o1)CCCN4CCC3	USP2a block inconclusive, PLK1 PBD block 1.19µM
CCOP(=O)(OCC)C1(C(=O)O)CCCC1	none
C=CCc1ccc2c(c1)OCO2	none (no result: USP2a block, GALK inh, PLK1 PBD block, USP1-UAF1 inh)
CCOP1(=S)Oc2cc3c(cc2C(C(=O)OC)(C(F)(F)F)O1)OCO3 (centres undefined)	PLK1 PBD block 23.8µM, VDR inhibitor 79.4µM
CCc1c(C)nc(N)nc1N1N=C1SC(C(C)=O)C(C)=O	VDR inhibitor 22.4µM
COc1ccc(-c2ccc(OC)c(OC)c2OC)cc1	none (no result: USP2a block, GALK inh, FBPA coupling cs)
C=CCN1C(=O)/C(=C/c2cc(C)n(-c3ccccn3)c2C)C(=O)NC1=S	PLK1 PBD block 2.38µM
O=[N+]([O-])c1ccc(N2CCCCC2)c2ncccc12	none
Cn1cccc1/C=C1/C(=O)NC(=O)N(Cc2ccc(F)cc2)C1=O	PLK1 PBD block inconclusive
COCCOC(=O)C1=C(C)OC(N)=C(C(=O)OC)C12C(=O)Nc1ccccc12 (centres undefined)	none
Cc1nccc2c1[nH]c1ccccc12	none
Cc1cccc(N2CCc3c2nc2ccccc2c3N)c1	FBPA coupling cs -33.9!, USP1-UAF1 inh inconclusive
COc1ccc(CN2Cc3cnnn3-c3ccccc3C2c2ccccc2)cc1 (centres undefined)	none (no result: USP2a block, GALK inh, FBPA coupling cs)
CCNC(=S)NCCC1=c2ccccc2=N/C1=C\c1c(O)n(C)c(=O)n(C)c1=O	PLK1 PBD block 1.06µM, VDR inhibitor 31.6µM
CC(C)(C)P(=O)(NCc1ccccc1)c1ccccc1 (centres undefined)	none
CN(CCOc1ccc(C=C2C(=O)NC(=O)NC2=O)cc1)c1ccccn1	PLK1 PBD block 2.99µM, VDR inhibitor inconclusive
O=C(CCN1CC2CCC(CC2)C1)c1cccs1	PLK1 PBD block 23.8µM, VDR inhibitor 44.7µM (no result: USP2a block, GALK inh, FBPA coupling cs)
C=CCc1cccc(C=Nc2c[nH]c(=O)[nH]c2=O)c1O	PLK1 PBD block 26.7µM
CC(=O)OC1C[C@@]2(C)C(c3ccoc3)C[C@H]3O[C@@]32[C@@]2(C)C(=O)C(O)=C3C(C)(C)C(=O)C=C[C@]3(C)C12 (some centres undefined)	VDR inhibitor 3.98µM (no result: USP2a block, GALK inh, PLK1 PBD block, USP1-UAF1 inh)
O=c1[nH]c(O)c(Cc2ccc3c(c2)OCO3)c(=O)[nH]1	none (no result: GALK inh)
O=C(Nc1ccc(Br)cc1)c1cc(Br)cc(Br)c1O	VDR inhibitor 56.2µM (no result: USP2a block, GALK inh, PLK1 PBD block, USP1-UAF1 inh)
CC(C)(C)n1cc(C(=O)c2ccccc2OCCCF)cn1	none
CC(C)c1cc2c(c(O)c1O)[C@@]1(C(=O)O)CCCC(C)(C)[C@@H]1CC2	FBPA coupling cs -43.3, VDR inhibitor 20µM (no result: USP2a block, GALK inh, PLK1 PBD block, USP1-UAF1 inh)
Nc1cc(N2CCNCC2)c([N+](=O)[O-])cc1Cl	none
Cc1ccc2c(c1)C1CN(C)CCC1N2C(=O)c1cccs1 (centres undefined)	none
O=c1cccc2n1CC1CC2CN(c2ncnc3c2cnn3-c2ccccc2)C1 (centres undefined)	none

Assay outcomes from PubChem BioAssay.
